The text below walks through data of PubChem BioAssay (NCATS).

A number with no mark means an inactive call. Inconclusive results are not listed. Active and inactive are the calls of the source. The call rests on the fitted dose curve; in most records, active means well fitted curve in the direction sought with a large enough effect; inconclusive means small, poorly fitted or top-dose-only effect, or another doubt; inactive means no such curve, though single readings can be large; an effect the other way counts as inactive or inconclusive.

In test [1] the target is Glutathione peroxidase 1 (Homo sapiens) (UniProt P07203). The test can be described thus: Primary qHTS Assay for Inhibitors of Recombinant Selenoprotein Glutathione Peroxidase 1 (GPX1) (AID 1845191). Further: nearly all actives have a fitted effect of over 65% in size. Put shortly: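 10 nM GPX1 + cpd, 30 min RT; start w/ 1 mM GSH, 0.5 mM cumene hydroperoxide, 0.5 mM NADPH, 100 nM GR, 0.01% BSA; buffer 50 mM Tris-HCl pH 7.5, 2 mM EDTA, 150 mM NaCl; Fl 340/450, 0 & 15 min.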
Sequence of Glutathione peroxidase 1 (Homo sapiens) (P07203 whole entry, looked up): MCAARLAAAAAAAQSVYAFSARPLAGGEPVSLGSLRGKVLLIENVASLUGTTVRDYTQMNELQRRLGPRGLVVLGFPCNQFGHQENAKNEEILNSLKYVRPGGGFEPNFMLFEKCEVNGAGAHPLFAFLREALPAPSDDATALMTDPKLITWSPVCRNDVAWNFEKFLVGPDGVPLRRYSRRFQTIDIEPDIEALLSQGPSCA

The target of test [2] is Phospholipid hydroperoxide glutathione peroxidase GPX4 (Homo sapiens) (UniProt P36969). In words: Primary qHTS Assay for Inhibitors of Recombinant Selenoprotein Glutathione Peroxidase 4 (GPX4) (AID 1845192). Further: nearly all actives have a fitted effect of over 65% in size. In outline:
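NADPH consumption, followed by fluorescence at 340/450 nm between 0 and 15 min, reports GPX4 activity via coupled glutathione reductase (100 nM). Enzyme 200 nM was pre-exposed to compound 30 min; 0.5 mM cumene hydroperoxide and 1 mM GSH served as substrates.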

Test [3] concerns the target Luciferin 4-monooxygenase (Photinus pyralis) (UniProt P08659). In words: Primary firefly luciferase (FLuc) qHTS assay for identification of artifact compounds. (AID 1845220). Further: nearly all actives have a fitted effect of over 60% in size. Put shortly: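 Compounds sat 15 min at room temperature with 10 uM luciferin and 10 uM ATP (pH 7.6 Tris acetate). Firefly luciferase (10 nM final) was then added, and luminescence was read 5 min later. Data normalized to no-enzyme and DMSO controls were Hill-fitted.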

The nature of test [4]: Primary fluorescence-based thiol-reactive (MSTI) qHTS assay for identification of artifact compounds. (AID 1845221). Further: nearly all actives have a fitted effect of over 65% in size. Further: potency means the concentration at half of the fitted maximal effect. In outline:
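Reactivity toward the thiol probe MSTI (4 uM) is scored by fluorescence at Ex/Em 525/598 nm after 1 h at room temperature. Acetyl-MSTI and MSTI define the activity scale.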

The test system of test [5] is Nanoluciferase (engineered Oplophorus gracilirostris luciferase). The test can be described thus: Primary Nanoluciferase (NLuc) qHTS assay for identification of artifact compounds. (AID 1845222). Further: series mostly up to about 54 µM. Put shortly: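 Luminescence from secreted NLuc (filtered, 1:55-diluted S16 cell medium) read 5 min after Nano-Glo substrate; compounds preincubated 15 min, RT. Hill fits of inhibition normalized to DMSO and no-enzyme.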

Test [6] is described as follows: Primary redox qHTS assay for identification of artifact compounds. (AID 1845223). Put shortly:
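Amplex Red (25 uM) and HRP (250 mU/mL) in HBSS, with compounds for 15 min, then 250 uM DTT for 30 min, room temperature, dark. Fluorescence 525/598 nm read; normalized to DMSO and 10 uM DA3003; Hill fit.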

Sequence of Phospholipid hydroperoxide glutathione peroxidase GPX4 (Homo sapiens) (P36969 whole entry, looked up): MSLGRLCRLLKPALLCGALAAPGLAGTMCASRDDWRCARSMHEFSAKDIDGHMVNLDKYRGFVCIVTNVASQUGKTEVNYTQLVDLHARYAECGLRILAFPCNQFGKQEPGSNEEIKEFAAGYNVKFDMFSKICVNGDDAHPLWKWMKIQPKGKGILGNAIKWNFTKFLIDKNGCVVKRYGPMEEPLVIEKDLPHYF

For the compound `COc1ccc(-n2c(SCC#N)nc3sc4c(c3c2=O)CCCC4)cc1`, the Potency entry in test [1], in test [2], in test [3], in test [4], in test [5] and in test [6] was “inactive” throughout.
On to `C=C1[C@H](OC(C)=O)[C@H]2[C@@H](OC(C)=O)C(C)C[C@]2(OC(C)=O)C(=O)[C@H](C)/C=C/C(C)(C)C(=O)[C@H](OC(=O)C(C)C)[C@H]1OC(C)=O` (stereo not given in full), for which the Potency result in test [1], in test [2], in test [3], in test [4], in test [5] and in test [6] was “inactive” throughout.
On to `O=C(CCCCC1CCCCC1)N1CCC(c2cnc[nH]2)CC1`, for which the Potency result in test [1], in test [2], in test [3], in test [4], in test [5] and in test [6] was “inactive” each time.
`CC(CCO)CCC1C2(C)CCCC(C)(C)C2CC[C@@]1(C)O` (stereo not given in full): the Potency entry in test [1], in test [2], in test [3], in test [4], in test [5] and in test [6] was “inactive” each time.
As to `Cc1occc(=O)c1O[C@@H]1O[C@H](CO[C@@H]2OC[C@](O)(CO)[C@H]2O)[C@@H](O)[C@H](O)[C@H]1O`, the Potency result in test [1], in test [2], in test [3], in test [4], in test [5] and in test [6] was “inactive” throughout.
Turning to `Cc1ncc(Cl)cc1NCc1ccc(C(=O)NC(CC2CCCC2)C(=O)NC2CC2)s1` (stereo not given), the Potency entry in test [1], in test [2], in test [3], in test [4], in test [5] and in test [6] was “inactive” throughout.
Turning to `CNC(C)C(=O)NC(C(=O)N1CCCC1C(=O)Nc1cccc2ncccc12)C(C)C` (stereo not given), the Potency entry in test [1], in test [2], in test [3], in test [4], in test [5] and in test [6] was “inactive” in each case.
For the compound `C=C(C)[C@@H]1CC[C@]2(C(=O)O)CC[C@]3(C)[C@H](CCC4[C@@]5(C)CCC(=O)C(C)(C)C5C(O)C[C@]43C)C12` (stereo not given in full), the Potency result in test [1], in test [2], in test [3], in test [4], in test [5] and in test [6] was “inactive” throughout.
For `COc1cc(C2OCC3(O)C(c4ccc(O[C@@H]5O[C@H](CO)[C@@H](O)[C@H](O)[C@H]5O)c(OC)c4)OCC23O)ccc1O` (stereo not given in full), the Potency entry in test [1], in test [2], in test [3], in test [4], in test [5] and in test [6] was “inactive” in each case.
As to `CC(C)C1NC(=O)C(CC2(O)c3ccccc3N3C(=O)C(Cc4ccccc4)NC32)NC1=O` (stereo not given), the Potency result in test [1], in test [2], in test [3], in test [4], in test [5] and in test [6] was “inactive” throughout.
As for `CC1=CC(=O)C2C(C)(C)CCC[C@]2(C)[C@H]1CC[C@H](C)CC(=O)O` (stereo not given in full), the Potency entry in test [1], in test [2], in test [3], in test [4], in test [5] and in test [6] was “inactive” each time.
As to `NC(=O)C(O[C@@H]1O[C@H](CO[C@@H]2O[C@H](CO)[C@@H](O)[C@H](O)[C@H]2O)[C@@H](O)[C@H](O)[C@H]1O)c1ccccc1` (stereo not given in full), the Potency result in test [1], in test [2], in test [3], in test [4], in test [5] and in test [6] was “inactive” each time.
Take `CC(=O)NCC1CN(c2ccc(-c3ccc(CNCc4cn[nH]n4)cc3)c(F)c2)C(=O)O1` (stereo not given): the Potency result in test [1], in test [2], in test [3], in test [4], in test [5] and in test [6] was “inactive” throughout.
As for `O=C(/C=C/c1ccccc1)O[C@@H]1[C@@H](CO)O[C@@](CO)(O[C@H]2O[C@H](CO)[C@@H](O)[C@H](O)[C@H]2O)[C@H]1O`, the Potency entry in test [1], in test [2], in test [3], in test [5] and in test [6] was “inactive” throughout. In addition, in test [4], the Potency is 2920 nM (active).
Turning to `CC(C)c1c(NC(=O)Nc2ccc(Cl)cc2)c(=O)n(-c2ccccc2)n1C`, the Potency result in test [1], in test [2], in test [3], in test [4], in test [5] and in test [6] was “inactive” each time.
On to `CCNC(=O)C1CC(F)(c2ccc(CN3CCCC3)c(F)c2)C1` (stereo not given), for which the Potency entry in test [1], in test [2], in test [3], in test [4], in test [5] and in test [6] was “inactive” in each case.
In the case of `NC(=O)NCCCC(NC(=O)Cc1ccccc1)C(=O)O` (stereo not given), the Potency result in test [1], in test [2], in test [3], in test [4], in test [5] and in test [6] was “inactive” in each case.
On to `COc1cc(-c2ccc(O)cc2)c(OC)c(O)c1C1=CC(=O)OC1CC(=O)O` (stereo not given), for which the Potency result in test [1], in test [2], in test [3], in test [4], in test [5] and in test [6] was “inactive” each time.
On to `CC1=C[C@H]2[C@@H](CC1=O)[C@H](C)C[C@H](O)[C@H]2C(C)C`, for which the Potency result in test [1], in test [2], in test [3], in test [4], in test [5] and in test [6] was “inactive” throughout.
For the compound `CC(=O)O[C@@]1(C)[C@@H]2CC(=C(C)C)C(=O)C[C@@]2(C)CC[C@H]1OC(=O)C1(C)OC1C` (stereo not given in full), the Potency entry in test [1], in test [2], in test [3], in test [4], in test [5] and in test [6] was “inactive” each time.
